Calls of active or inactive are those of the source.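 How the source made its calls: active means peak inhibition of the KCNQ2 potassium channel above 30% at some tested dose, plus a fitted dose response curve; inactive means no inhibition at any dose, or no curve.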
What follows are compounds tested against Potassium voltage-gated channel subfamily KQT member 2 (Rattus norvegicus) (UniProt O88943) (assay: blockade of KCNQ2 thallium flux – cell-based, FluxOR thallium flux, CRC set 2, selectivity assay for KCNK9 inhibitor project, SAR follow-up (AID 588800)). Conditions: KCNQ2-expressing cells; series mostly up to 30 µM.
Potassium voltage-gated channel subfamily KQT member 2 (Rattus norvegicus), sequence (O88943 whole entry, looked up): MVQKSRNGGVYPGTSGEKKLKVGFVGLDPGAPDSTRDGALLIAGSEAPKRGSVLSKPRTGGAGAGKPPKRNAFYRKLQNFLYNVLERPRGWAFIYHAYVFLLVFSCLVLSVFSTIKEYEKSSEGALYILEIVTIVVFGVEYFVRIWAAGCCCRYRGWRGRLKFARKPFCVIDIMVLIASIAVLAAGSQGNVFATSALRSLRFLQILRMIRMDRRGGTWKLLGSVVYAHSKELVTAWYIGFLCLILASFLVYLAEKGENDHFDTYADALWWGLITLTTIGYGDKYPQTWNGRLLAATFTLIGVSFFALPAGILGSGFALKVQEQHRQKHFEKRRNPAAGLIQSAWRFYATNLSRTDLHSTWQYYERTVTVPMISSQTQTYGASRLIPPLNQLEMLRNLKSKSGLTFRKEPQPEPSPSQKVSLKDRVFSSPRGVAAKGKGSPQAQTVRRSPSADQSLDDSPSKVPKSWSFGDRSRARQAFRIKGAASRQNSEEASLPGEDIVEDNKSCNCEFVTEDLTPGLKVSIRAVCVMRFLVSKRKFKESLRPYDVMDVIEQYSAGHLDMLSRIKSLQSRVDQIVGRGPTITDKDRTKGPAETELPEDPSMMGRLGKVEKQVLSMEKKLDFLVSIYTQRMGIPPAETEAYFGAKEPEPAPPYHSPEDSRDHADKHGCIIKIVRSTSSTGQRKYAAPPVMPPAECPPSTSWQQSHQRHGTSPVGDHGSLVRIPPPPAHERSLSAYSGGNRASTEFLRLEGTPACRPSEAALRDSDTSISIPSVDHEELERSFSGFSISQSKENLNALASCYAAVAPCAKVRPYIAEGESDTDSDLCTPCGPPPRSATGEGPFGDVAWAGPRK

outcome, inactive:
CC(C1CC2CCC1C2)n1c(-c2ccoc2)n[nH]c1=S (centres undefined), COc1ccccc1C(=O)Nc1cccc(NC(=O)c2ccccc2OC(F)(F)F)c1, Cc1cccc(-c2n[nH]c(=S)n2C(C)C2CC3CCC2C3)c1 (centres undefined), Cc1cccc(C(=O)Nc2cccc(NC(=O)c3cccc(Cl)c3)c2)c1, Cc1cccc(S(=O)(=O)Nc2cccc(NC(=O)c3ccccc3)c2)c1, CCOc1ccccc1NC(=O)c1cccc(NC(=O)c2cccc(OC)c2)c1, Cc1cccc(C(=O)Nc2cccc(NC(=O)c3ccncc3)c2)c1, CCOc1ccccc1NC(=O)c1cccc(NC(=O)c2ccc(OC)cc2)c1, CCOc1ccccc1C(=O)Nc1cccc(NC(=O)c2ccccc2C(F)(F)F)c1, CCOc1ccc(NC(=O)c2cccc(NC(=O)C3CCCC3)c2)cc1, O=C(Nc1cccc(NC(=O)C2CCCCC2)c1)c1ccccc1, Cc1cccc(C(=O)Nc2cccc(NC(=O)C3CCCCC3)c2)c1, S=c1[nH]nc(-c2ccco2)n1CC1CCCCC1, O=C(Nc1cccc(NC(=O)c2ccc(C(F)(F)F)cc2)c1)c1ccccc1, CC(C)n1c(-c2ccco2)n[nH]c1=S, CCOc1ccccc1NC(=O)c1cccc(NC(=O)CC2CCCC2)c1, CC(C1CC2CCC1C2)n1c(-c2ccsc2)n[nH]c1=S (centres undefined), Cc1cccc(C(=O)Nc2cccc(NC(=O)c3ccccc3OC(F)(F)F)c2)c1, Cc1cccc(C(=O)Nc2cccc(NC(=O)c3ccccc3C(F)(F)F)c2)c1

Source: PubChem BioAssay AID588800 (Johns Hopkins Ion Channel Center, 2011)
